Results filed as inconclusive are left out. A number with no mark means an inactive call. Active and inactive are the calls of the source. The call rests on the fitted dose curve; in most records, active means well fitted activation curve with a large enough effect in the main read-out, with a control signal flat (not every such curve was filed as active); inconclusive means small, poorly fitted or top-dose-only effect, or effect the other way, or a change in a side signal; inactive means flat fitted curve, though single readings scatter.
target: 3',5'-cyclic-AMP phosphodiesterase 4B (Homo sapiens) (UniProt Q07343); assay: qHTS Assay for Inhibitors of PDE-IV (AID 607); details: HEK293 ACTOne CNG channel cells, membrane potential fluorescence; series mostly up to 22.9 µM; activation (PDE inhibition): at the top concentration; on activation (PDE inhibition): % of control where 0% means no effect
Summary of the method: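 ACTOne HEK293 cells carry a modified cAMP-gated CNG channel and express endogenous PDE4; plated 1000 cells/well, compounds up to 22.9 uM final. Membrane-potential dye fluorescence (ex 535/em 590) was read; parental cells received 10 uM forskolin + 100 uM RO 20-1724.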
Potency means the concentration at half of the fitted maximal effect.

Sequence of 3',5'-cyclic-AMP phosphodiesterase 4B (Homo sapiens) (Q07343 whole entry, looked up): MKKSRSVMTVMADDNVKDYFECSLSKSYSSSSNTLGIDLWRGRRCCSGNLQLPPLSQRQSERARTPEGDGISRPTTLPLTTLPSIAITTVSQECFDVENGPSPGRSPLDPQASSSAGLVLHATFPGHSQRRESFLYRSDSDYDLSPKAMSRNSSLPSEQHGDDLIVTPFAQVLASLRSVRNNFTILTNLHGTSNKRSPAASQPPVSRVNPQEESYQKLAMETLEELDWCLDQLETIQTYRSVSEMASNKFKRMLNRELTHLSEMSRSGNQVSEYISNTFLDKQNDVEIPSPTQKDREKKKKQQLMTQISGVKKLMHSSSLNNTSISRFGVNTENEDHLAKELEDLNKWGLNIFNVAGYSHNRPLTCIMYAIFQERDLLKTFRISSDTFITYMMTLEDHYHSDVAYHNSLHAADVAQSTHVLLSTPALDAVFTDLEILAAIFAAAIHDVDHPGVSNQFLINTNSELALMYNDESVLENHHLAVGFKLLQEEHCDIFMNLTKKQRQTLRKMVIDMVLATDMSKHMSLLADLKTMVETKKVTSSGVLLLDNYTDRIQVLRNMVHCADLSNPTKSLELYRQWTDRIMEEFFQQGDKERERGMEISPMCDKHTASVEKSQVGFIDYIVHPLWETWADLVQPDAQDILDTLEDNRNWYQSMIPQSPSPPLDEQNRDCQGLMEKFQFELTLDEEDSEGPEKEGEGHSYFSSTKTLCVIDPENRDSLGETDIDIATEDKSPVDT

SMILES | activation (PDE inhibition) | Potency
CC1=NN=C(c2ccc(N)cc2)c2cc3c(cc2C1)OCO3 | 1.47% | 
C#CCOC(=O)C1=CCCN(C)C1 |  | 0.398 µM (active)
CC(=O)NCCc1c[nH]c2ccccc12 | 4.63% | 
CCCN1CCO[C@@H]2c3cc(O)ccc3OC[C@@H]21 | 21% | 
COc1ccc2c(c[n+](C)c3c4cc5c(cc4ccc23)OCO5)c1OC | -11.9% | 
NCCc1c[nH]c2ccccc12 | 1.28% | 
Cc1nccc2c1[nH]c1ccccc12 |  | inactive
CC(C)Oc1cccnc1N(C)C1CCN(Cc2ccccc2)CC1 | -2.98% | 
CNCCc1c[nH]c2ccc(O)cc12 | -1.97% | 
S=C(NC1CCCCC1)N1CCC(c2cnc[nH]2)CC1 | -4.87% | 
CCOC(=O)c1cncn1[C@H](C)c1ccccc1 | 9.45% | 
CCCCc1ccc(C(=O)O)nc1 |  | inactive
CCCN(CCC)[C@@H]1CCc2ccc(O)cc2C1 |  | inactive
CNCCc1ccc(O)c(O)c1 | -10.1% | 
C[C@@H](N)Cc1cnc[nH]1 | 6.71% | 
CC[C@@]1(O)C(=O)OCc2c1cc1n(c2=O)Cc2cc3ccccc3nc2-1 |  | inactive
O=C1CCCN1CC#CCN1CCCC1 | 13.4% | 
O=C(O)CC[N+](=O)[O-] | 1.02% | 
O=C(O)Cc1cnc[nH]1 | -2.1% | 
Cn1cnc(CCN)c1 | -7.15% | 
c1ccc(CCCN2CCN(CCOC(c3ccccc3)c3ccccc3)CC2)cc1 | 14.8% | 
CC(=O)OCC1=C(C(=O)O)N2C(=O)[C@@H](N)[C@@H]2SC1 | -0.862% | 
C[C@@H]1O[C@H](C[N+](C)(C)C)C[C@H]1O |  | 3.16 µM (active)
Clc1cnc(Oc2ccc(Oc3ncc(Cl)cc3Cl)cc2)c(Cl)c1 | 28% | 
